Shown are actives, neighbours in structure and some others; about 9.9% of the full set was active somewhere.
KB-V1 cytotox: qHTS assay for MDR1-selective chemotherapeutics: Primary screen using the drug-selected MDR subline cells KB-V1 | KB-V1 MDR cells viability, CellTiter-Glo, 72 h | Potency, µM (top dose mostly 46.1 µM), hits mostly cytotoxic | 400,000 tested, 3.4% active; also: potency is read from the fitted curve at half-maximal effect; % is scaled to controls: 0 for no effect and ±100 for the full control effect; nearly all actives have a fitted effect of over 60% in size
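KB-V1, DMEM (no phenol red) + 10% FBS; cpd pin-transferred, titration series; 72 h, 37 degrees C; CellTiter-Glo, luminescence. Data normalized, curve-fit.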
KB-3-1 tox: qHTS assay for MDR1-selective chemotherapeutics: Primary screen using the parental adenocarcinoma cell KB-3-1 | KB-3-1 viability, CellTiter-Glo ATP luminescence, 72 h | Potency, µM (titrated, usually from 46.1 µM), hits mostly cytotoxic | 400,000 tested, 1.4% active | AID 1347075, 2019; also: potency is read from the fitted curve at half-maximal effect; % is scaled to controls: 0 for no effect and ±100 for the full control effect; nearly all actives have a fitted effect of over 60% in size
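Luminescent ATP read-out (CellTiter-Glo) measures survival of drug-naive KB-3-1 cells after 72 h compound exposure at 37 °C. Titration series was screened from lowest to highest concentration, with DMSO vehicle plates as background controls.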
IL-1B inflam inh: qHTS for Inhibitors of Inflammasome Signaling: IL-1-beta AlphaLISA Primary Screen | THP-1 LPS/ATP IL-1B secretion, AlphaLISA, 16 h; stronger effect = lower value | AID 743279, 2014 | activity change, % at 57.5 µM | 360,000 tested, 4.7% active; in the data active = activity change below about -50%; inconclusive = mostly about -30% to -49%; also: % is scaled to controls: 0 for no effect and ±100 for the full control effect
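Secreted IL-1B measured by AlphaLISA bead assay after 16 h compound exposure of THP-1 cells; compounds (final up to 57.5 uM) added 1 h before LPS (250 ng/mL) and ATP (1.25 mM) stimulation; lower signal means less secretion.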
SW480 rerep: A quantitative high throughput screen for small molecules that induce DNA re-replication in SW480 colon adenocarcinoma cells | SW480 DNA re-replication, Hoechst DNA content imaging, 48 h | Potency, µM (top dose mostly 46.1 µM), inactives show at the highest dose re-replication activation, most hits filed as activators | 340,000 tested, 1.8% active; also: potency is read from the fitted curve at half-maximal effect; % of control where 0% means no effect; nearly all actives have a fitted effect of over 55% in size
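Treated cells incubate 48 hr (37 C, 5% CO2), are stained 40 min with Hoechst, and nuclear fluorescence is enumerated; a rise in nuclei with high DNA signal marks re-replication.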
MCF10A rerep: A quantitative high throughput screen for small molecules that induce DNA re-replication in MCF 10a normal breast cells; MCF 10A DNA re-replication, Hoechst nuclear intensity, 48 h; Potency, µM (doses to about 46.1 µM), for the others: top-dose activity, positive = re-replication, hits mostly activators; 350,000 tested, 2.9% active; AID 624296, 2012; also: potency is read from the fitted curve at half-maximal effect; % of control where 0% means no effect; nearly all actives have a fitted effect of over 50% in size
* marks the source's active call; other numbers are inactive results; i = inactive; ? = inconclusive; . = no result shown. Unless noted, calls follow the shape of the dose curve; as a rule, active = well fitted curve in the direction sought with a large enough effect; inconclusive = small, poorly fitted or top-dose-only effect, or another doubt; inactive = no such curve, though single readings can be large; an effect the other way counts as inactive or inconclusive.

SMILES | KB-V1 cytotox | KB-3-1 tox | IL-1B inflam inh | SW480 rerep | MCF10A rerep
OCC[C@@H]1C[C@H](O)[C@@H](O)[C@@]2(OCCCc3cc(C(F)(F)F)ccc32)O1 | i | i | -6 | . | .
CCc1ccccc1NC(=O)CN(C)C(=O)Cn1ncc(Cl)c(Cl)c1=O | ? | ? | -108* | 6.5µM* | 5.8µM*
CCOC(=O)C1(CCc2ccccc2)CCN(C(=O)C(C)n2cncn2)CC1 (stereo not given) | i | i | 8 | -5% | 1%
CC(=O)Nc1nc(C)c(-c2csc(Nc3cccc(C(C)=O)c3)n2)s1 | ? | ? | -79* | 4% | -3%
COc1cc2cc(-c3ccc(OC)c(OC)c3C)nc(N)c2cc1OC | 6.5µM* | ? | 5 | 1.6µM* | 1.6µM*
Cc1ccccc1CSCCNC(=O)CSCc1ccc([N+](=O)[O-])cc1 | 16µM* | i | 0 | -13% | -2%
CCN(CC)S(=O)(=O)c1cccc(C(=O)NCC(c2ccccc2)N(C)C)c1 (stereo not given) | ? | i | -21 | -3% | ?
O=C(N1CCN(c2ccccc2F)CC1)C12CC3CC(CC(C3)C1)C2 | 18µM* | i | 5 | 11% | ?
Cc1cc(NS(=O)(=O)c2ccc(NC(=O)Cc3ccccc3)cc2)nc(C)n1 | i | i | -3 | -12% | -13%
O=C(NCc1ccco1)c1ccc(COc2ccccc2Cl)cc1 | i | i | -57* | 7% | ?
COc1ccc(N=C2NC(=O)/C(=C/c3ccco3)S2)cc1 | i | i | -55* | 7.3µM* | ?
Oc1cccc(Nc2nc(N3CCOCC3)nc(N3CCOCC3)n2)c1 | i | ? | -22 | ? | 23µM*
Cc1ccc(C)c(CSc2nnc(-c3cccs3)n2Cc2ccco2)c1 | 18µM* | i | -8 | ? | 21µM*
CS(=O)(=O)N(CC(=O)Nc1ccc(Br)cc1)c1ccccc1Br | ? | i | . | . | .
CN(C)c1ccc(/C=C/c2nc3ccccc3c(=O)n2CCO)cc1 | i | i | -9 | ? | 16µM*
Cc1cc(-c2ccccc2)nc(N/N=C/c2ccc(O)cc2O)n1 | ? | ? | -89* | ? | 8%
O=C(COc1ccccc1)Nc1nnc(S(=O)(=O)N2CCCCCC2)s1 | i | i | -21 | 0% | 9%
O=S(=O)(NCc1cccnc1)c1ccccc1 | i | i | 12 | -3% | 0%
O=C(Oc1ccc([N+](=O)[O-])cc1)c1cncc(Br)c1 | ? | i | 23 | -5% | 2%
CC(=O)Nc1cc(-c2cccc(C(=O)NCCN(C)C)c2)cn2c(-c3ccc(S(C)(=O)=O)cc3)cnc12 | i | i | -17 | . | .
CCOC(=O)C1(Cc2cccc(OC)c2)CCN(C/C=C/c2ccc(OC)cc2)CC1 | ? | ? | -171* | ? | ?
COc1cc(/C(C)=N/N2CCN(c3ccccc3OC)CC2)ccc1O | i | i | 0 | -33% | 3.7µM*
S=C(NC1CCCCC1)N1CCc2ccccc2C1 | 15µM* | ? | 6 | 6% | -61%
CCn1c(COc2ccccc2)nnc1SCC(=O)Nc1ccc(N2CCOCC2)cc1 | ? | i | 11 | -61% | -6%
O=C(c1ccc(OC2CCN(CCc3ccccc3)CC2)cc1)N1CCCCC1CCCO (stereo not given) | i | i | i | 15% | 10%
Cn1c(=O)c(C(=O)CN2CCCCCC2)c(N)n(Cc2ccccc2)c1=O | i | i | 12 | 0% | ?
O=C(/C=C/c1ccco1)N(Cc1ccccc1)C1CCS(=O)(=O)C1 (stereo not given) | i | i | 17 | 15µM* | 0%
COc1cccc(C(=O)Nc2ncc3c(n2)CC(c2ccc(OC)cc2OC)CC3=O)c1 (stereo not given) | 5.2µM* | ? | 17 | 6.5µM* | 2.3µM*

Screens as filed in PubChem BioAssay.
